Where “and” joins values, the source holds several entries; their conditions need not be identical. Equal values may be shown once.
Each compound was assayed on H9c2 (assay: cardiomyocyte survival under oxidative or metabolic stress – cell-based, panel, H9c2 and HL-1, ATP luminescence, set 2, SAR follow-up (AID 651871;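 note: cells exposed to stressor for 2 h before ATP readout; reference of the scale not given here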)). Conditions: H9c2/HL-1 cardiomyocytes, 2-deoxyglucose stress, with 2-deoxyglucose; run 3, at 79 µM (top of the series).
For `COc1ccc2nc(-c3cc(OC)c(OC)c(OC)c3)cc(C(=O)NCC(=O)Nc3ccc(C(C)=O)cc3)c2c1`, the activity (protection/inhibition) was 75.4%.
In the case of `CCOC(=O)c1cccc(NC(=O)CNC(=O)c2cc(-c3cc(OC)c(OC)c(OC)c3)nc3ccccc23)c1`, the activity (protection/inhibition) is reported as 92.4%.
For `COc1ccc2c(c1OC)C(=O)N1c3ccccc3C(=O)N(Cc3cccc(Cl)c3Cl)C21` (stereo not drawn), the activity (protection/inhibition) was 71.2% and 81.8% and -10.3%.

From PubChem BioAssay AID651871 (Sanford-Burnham Center for Chemical Genomics, 2012)
